In PubChem BioAssay (NCI):
The panel holds about 79,000 compounds, 15% with a hit somewhere; the sample as a whole holds those more often. Active and inactive are the calls of the source. Rule as the data show it: active = growth inhibition above about 70%; inactive = the rest.

Experiments:
[1] = NCI Yeast Anticancer Drug Screen. Data for the rad50 strain (AID 155);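 also: 0% = growth of vehicle-only cultures of the same strain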; conditions: S. cerevisiae rad50 strain growth inhibition; at 50.0 µM; active compounds read high
Method in brief: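 Yeast carrying a defined DNA repair defect were exposed to test compounds, and growth was compared with vehicle-treated controls to give percent inhibition.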

[2] = NCI Yeast Anticancer Drug Screen. Data for the mec2-1 strain (AID 157); conditions: S. cerevisiae mec2-1 strain, at 50.0 µM, active compounds read high
Method in brief: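 Mutant yeast (mec2-1) grown with compound; growth inhibition relative to vehicle control reported.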

[3] = NCI Yeast Anticancer Drug Screen. Data for the sgs1 mgt1 strain (AID 161);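 also: 0% = growth of cultures given vehicle only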; conditions: S. cerevisiae sgs1 mgt1 strain, at 50.0 µM, active compounds read high
Method in brief: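 Yeast cells carrying a defined DNA-repair defect were exposed to test compounds. Growth inhibition was measured relative to vehicle-treated controls.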

[4] = NCI Yeast Anticancer Drug Screen. Data for the cln2 rad14 strain (AID 165);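 also: 0% = growth equal to vehicle treated cultures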; conditions: S. cerevisiae cln2 rad14 strain, at 50.0 µM, active compounds read high
Method in brief: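 Readout is yeast growth inhibition versus vehicle-treated controls, using a strain with cln2 and rad14 alterations exposed to compound.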

[5] = NCI Yeast Anticancer Drug Screen. Data for the bub3 strain (AID 167); conditions: S. cerevisiae bub3 mutant strain, at 50.0 µM, active compounds read high
Method in brief: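 Compounds were applied to a genetically altered yeast strain carrying a cell-cycle control defect. Growth inhibition was scored against vehicle-treated controls.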

[6] = NCI Yeast Anticancer Drug Screen. Data for the mlh1 rad18 strain (AID 175); conditions: S. cerevisiae mlh1 rad18 strain growth inhibition; at 50.0 µM; active compounds read high
Method in brief: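 Genetically defined yeast (DNA repair-deficient) exposed to compounds; growth inhibition determined relative to vehicle.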

Measured: growth inhibition

CCOc1ccc(NC(=O)C(C)O)cc1 (stereo not drawn)
inactive: [1] -29.9% | [2] -14.4% | [3] -20.2% | [4] 6.1% | [5] -3.65% | [6] -14.3%

CCCN(CCC)C(=O)c1ccc(C(C)C)cc1
inactive: [1] 11.2% | [2] 7.05% | [3] 19.1% | [4] -6.8% | [5] 9.7% | [6] 9.7%

CC(SSc1ccc(C(C)(C)C)cc1)c1ccccc1 (stereo not drawn)
inactive: [1] 9.25% | [2] -14.2% | [3] -11.1% | [4] -35.4% | [5] 10.2% | [6] -1.4%

c1ccc(CN2COc3ccc4c5c(ccc4c3C2)OCN(Cc2ccccc2)C5)cc1
inactive: [1] -13.1% | [2] -5.45% | [3] -6.7% | [4] -21.6% | [5] 2.05% | [6] -17.7%

COc1ccc(Br)c(C=O)c1NC(C)=O
inactive: [1] 22.7% | [2] 11.4% | [3] 38.1% | [4] -1.3% | [5] -8.25% | [6] -4.1%

Cc1cc(S(=O)(=O)Nc2n[nH]c(Nc3ccccc3)n2)c(S)cc1Cl
inactive: [1] -3.5% | [2] 9% | [3] -13.8% | [4] 9.6% | [5] 12.9% | [6] 19.6%

CCC(O)C(C)(C)N (stereo not drawn)
inactive: [1] 13.4% | [2] -7.8% | [3] 2.7% | [4] -6.45% | [5] 4.45% | [6] 0.4%

ON=C1CCCCC1
inactive: [1] 37.9% | [2] 7.45% | [3] -1.45% | [4] -27.9% | [5] -3.15% | [6] 25.1%

NC(N)=NC(Cc1ccccc1)C(=O)O (stereo not drawn)
inactive: [1] -8.15% | [2] -10% | [3] 1.3% | [4] -26.6% | [5] -12.4% | [6] 0%

CC1(C)CC(O)CC(C)(C)N1.CC1(C)CC(O)CC(C)(C)N1.CC1(C)CC(O)CC(C)(C)N1.CC1(C)CC(O)CC(C)(C)N1.Cl.[Ti]
inactive: [1] -2.95% | [2] -4.45% | [3] 12.9% | [4] 17.8% | [5] 26.1% | [6] 10.5%

C(=N/OCc1ccccc1)/c1ccncc1
inactive: [1] 45% | [2] 27.6% | [3] 45.7% | [4] 30.2% | [5] 47.4% | [6] 46.9%

CCC1=CC(C=O)N(C(C)=O)c2ccccc21 (stereo not drawn)
inactive: [1] -2.85% | [2] 7.8% | [3] 7.2% | [4] 2.1% | [5] 1.95% | [6] -2.5%

O=C(C[n+]1cccc(Cl)c1)c1cccc([N+](=O)[O-])c1
inactive: [1] -25.7% | [2] -7.2% | [3] -9.25% | [4] -3.8% | [5] 4.55% | [6] -5%

CCCCOC(=O)C1CCCC1=O (stereo not drawn)
inactive: [1] -14.6% | [2] -31.9% | [3] -2.15% | [4] 1.45% | [5] -43.1% | [6] 9.05%

CCOc1ncc(C[n+]2csc(CCO)c2C)c(N)n1
inactive: [1] -4.95% | [2] -8.7% | [3] 8.25% | [4] 0.8% | [5] -19.9% | [6] -5.35%

C/C(CC(=O)Nc1ccc(C)cc1)=N\NC(N)=S
inactive: [1] -13.5% | [2] -7.7% | [3] 3.45% | [4] 8.3% | [5] -1% | [6] -19.6%

O=C(O)c1ccc([N+](=O)[O-])cc1N(c1ccccc1)c1ccccc1
inactive: [1] 27.6% | [2] 29.9% | [3] 40.1% | [4] 22.2% | [5] 29.3% | [6] 54%

Cc1ccc(S(=O)(=O)NN=C2CCCCCC2)cc1
inactive: [1] 8.65% | [2] 7.55% | [3] 8.75% | [4] -24.9% | [5] -12.4% | [6] 5.65%

Clc1cc(Cc2cc(Cl)c(Cl)c3c2OCOC3)c2c(c1Cl)COCO2
inactive: [1] -47.6% | [2] -24.9% | [3] -5% | [4] -22.4% | [5] -10.6% | [6] -18.3%

C[n+]1ccc2ccccc2c1C#N
inactive: [1] 2.55% | [2] 10.6% | [3] -3.75% | [4] -0.35% | [5] 0.35% | [6] 14.9%

Cc1nc(-n2nc(-c3ccccc3)cc2-c2ccccc2)sc1C(=O)/C=C/c1ccccc1
inactive: [1] 6.95% | [2] 18.9% | [3] 14.7% | [4] 9.1% | [5] 29.6% | [6] 12.9%

COc1cc(C(C)Cl)ccc1OC(=O)c1ccccc1 (stereo not drawn)
inactive: [1] 10.8% | [2] -5% | [3] 3.95% | [4] -10.2% | [5] 12.2% | [6] 4.5%

COc1cc2cccc(N=Cc3ccccc3Cl)c2cc1OC
inactive: [1] -8.7% | [2] -7.4% | [3] -11.3% | [4] 27.9% | [5] 8.55% | [6] -3.8%

Oc1ccccc1CNCc1nc2ccccc2[nH]1
inactive: [1] -8.1% | [2] -1.7% | [3] -11.6% | [4] -8.7% | [5] -4.4% | [6] 18.6%

N#Cc1cc2c(cc1C#N)SCCSCCCSCCS2
inactive: [1] 1.2% | [2] 5% | [3] 1.05% | [4] 22.4% | [5] 6% | [6] -24.8%

CCc1cc(COC(C)=O)on1
inactive: [1] 5.35% | [2] -18.5% | [3] -8.4% | [4] -35.9% | [5] -1.9% | [6] -2.6%

CCCCNc1c(C(=O)N2CCCCC2)cnc2c1cnn2CC
inactive: [1] -3.15% | [2] 1.8% | [3] 26.2% | [4] -13.9% | [5] 46.8% | [6] 1.05%

CN1C(=O)N/C(=C\c2ccc(S(=O)(=O)NN)cc2)C1=O
inactive: [1] 4.05% | [2] 9.6% | [3] 24.7% | [4] 11.7% | [5] -18.8% | [6] 39.2%

Cc1ccccc1NCC#N
inactive: [1] -23.9% | [2] -26% | [3] -19.2% | [4] -15.2% | [5] 10% | [6] -11.6%

COc1ccc2c(CCn3ccccc3=O)cccc2c1
inactive: [1] -13.3% | [2] -8.5% | [3] 7.55% | [4] -13.9% | [5] 44.9% | [6] -11.2%

Nc1ccc(S(=O)(=O)/N=C(\NS(=O)(=O)c2ccc(N)cc2)c2ccccc2)cc1
inactive: [1] 15.7% | [2] 0.65% | [3] 12.2% | [4] 16.2% | [5] 5.85% | [6] 1.45%

O=S(=O)(NO)c1ccc(Cl)cc1
inactive: [1] 12.5% | [2] 7.8% | [3] 8.35% | [4] 23.8% | [5] 6.7% | [6] 3.2%

CCOC(=O)CCN(CCC(=O)OCC)Cc1cc(Cl)c2cccnc2c1O
active: [1] 99.1% | [2] 98.6% | [3] 99% | [4] 98.5% | [5] 99.3% | [6] 97.8%

NC1=NC(=S)CS1
inactive: [1] 0.95% | [2] -3.85% | [3] -12.3% | [4] -42.1% | [5] 16.7% | [6] 9.35%

COc1cc(OC)cc(N2CCC(c3c(N)nc(N)nc3Cl)CC2)c1
inactive: [1] -4.1% | [2] 10.1% | [3] -8.65% | [4] -2.25% | [5] 15.2% | [6] -18.3%

Nc1ccc2c(c1)-c1ccccc1C2O (stereo not drawn)
inactive: [1] -1.2% | [2] -19.1% | [3] -37.8% | [4] -60.9% | [5] -17.1% | [6] -16.4%

CC1COC(C)(C)O1 (stereo not drawn)
inactive: [1] 19.3% | [2] -31.6% | [3] 16.4% | [4] 0.65% | [5] 8% | [6] 11.2%

CC12CCC3C(CCC4CCCCC43C)C1CCC2CO (stereo not drawn)
inactive: [1] 21.8% | [2] 16.4% | [3] 17.8% | [4] -11.3% | [5] 23.2% | [6] 36.5%
